Screens as filed in PubChem BioAssay.
Only some compounds are listed: those with a hit (about 3.7% of all), similar ones and a draw of the others.
Bead autofluor = flagged as autofluorescent in microsphere protease counterscreen; fluorescence intensity (test concentration not listed); AID 624483; compound autofluorescence counterscreen, microsphere flow cytometry; active compounds read high; 360,000 tested, 3.1% active; in the data active = fluorescence intensity above about 16000; inconclusive = no clear call, values can overlap the other calls
Anthrax LF inh2 = inhibitors of Bacillus anthracis lethal factor protease; inhibition, % at 10 µM; P15917; AID 588501; multiplex microsphere protease cleavage assay, LF; 360,000 tested, 0.12% active; also: plate controls were buffer without enzyme for full effect and enzyme alone for no effect
Target sequence (P15917 whole entry, looked up): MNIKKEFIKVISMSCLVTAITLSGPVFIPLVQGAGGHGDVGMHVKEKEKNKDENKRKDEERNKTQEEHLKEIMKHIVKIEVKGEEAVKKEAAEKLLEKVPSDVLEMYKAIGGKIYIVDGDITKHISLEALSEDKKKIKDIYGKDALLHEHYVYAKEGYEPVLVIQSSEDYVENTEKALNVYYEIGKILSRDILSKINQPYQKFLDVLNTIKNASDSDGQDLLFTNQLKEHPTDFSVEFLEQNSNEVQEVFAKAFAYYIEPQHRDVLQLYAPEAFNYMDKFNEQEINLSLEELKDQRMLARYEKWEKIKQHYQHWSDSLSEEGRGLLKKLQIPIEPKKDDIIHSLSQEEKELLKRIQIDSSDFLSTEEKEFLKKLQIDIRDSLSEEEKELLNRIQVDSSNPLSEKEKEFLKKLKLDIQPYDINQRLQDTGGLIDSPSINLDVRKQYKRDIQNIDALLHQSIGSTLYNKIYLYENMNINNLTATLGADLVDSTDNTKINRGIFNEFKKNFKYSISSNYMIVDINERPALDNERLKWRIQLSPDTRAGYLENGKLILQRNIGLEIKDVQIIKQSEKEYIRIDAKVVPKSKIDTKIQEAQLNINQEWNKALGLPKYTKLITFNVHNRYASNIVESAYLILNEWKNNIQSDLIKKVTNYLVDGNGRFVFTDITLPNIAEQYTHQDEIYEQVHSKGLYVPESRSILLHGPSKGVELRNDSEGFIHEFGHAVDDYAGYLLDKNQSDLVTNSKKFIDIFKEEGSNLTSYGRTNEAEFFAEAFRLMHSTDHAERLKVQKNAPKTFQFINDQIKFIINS
BoNT F protease = BoNT F light chain protease inhibition; inhibition, % at 10 µM; 360,000 tested, 0.22% active; Multiplex microsphere protease cleavage assay, flow cytometry; AID 588497; in the data active = inhibition above about 35%, passing the limit was not always enough; inconclusive = no clear call, values can overlap the other calls; also: plate controls were buffer without enzyme for full effect and enzyme alone for no effect
MazF activator = increases E. coli MazEF RNase cleavage of RNA; FAM/BHQ RNA-DNA oligo cleavage fluorescence, 5 h; 350,000 tested, 0.32% active; activation, % at 20 µM; P0AE70; in the data active = activation above about 50%
BoNT-A LC inh2 = blocks Botulinum neurotoxin A light chain protease. multiplex microsphere protease substrate cleavage, flow cytometry. inhibition, % at 10 µM. 360,000 tested, 0.17% active. AID 588499; also: plate controls were buffer without enzyme for full effect and enzyme alone for no effect
* marks the source's active call; other numbers are inactive results; ? = inconclusive; · = not tested or not shown; + = active, no number. Rule as the data show it, unless noted: active = inhibition above about 30%; inconclusive = no clear call, values can overlap the other calls; inactive = below that.

SMILES	Bead autofluor	Anthrax LF inh2	BoNT F protease	MazF activator	BoNT-A LC inh2
Cc1ccc(NC(=O)c2ncn(CCCN(C)CCc3ccccn3)n2)cc1C	3775	-3	-2	-6	0
Cn1c(=O)n(CC(=O)NCc2cccnc2)c2ccccc21	24061*	-2	-3	5	-2
CCCCN(C)c1c(C)nc2ccc(C(=O)N(C)Cc3ccco3)cn12	3577	-4	8	·	0
CCOC(=O)[C@H]1[C@H]2COc3ccc(Cl)cc3[C@@H]2N2C(=O)CN(Cc3ccco3)C(=O)[C@@]12C	3000	-4	3	3	0
Cc1cc(=O)oc2cc(OCC(=O)Nc3nnc(C(C)C)s3)ccc12	4895	-2	-10	29	-1
CC(=O)Nc1ccc(S(=O)(=O)NC2(C(F)(F)F)NC(=O)N(C3CCCCC3)C2=O)cc1 (stereo not given)	23390*	-5	0	3	?
O=C(CCCn1c(SCC(=O)Nc2ccccc2C(F)(F)F)nc2ccccc2c1=O)NCC1CCCO1 (stereo not given)	5334	0	5	7	3
O=C(Nc1ccc(N2CCN(C(=O)c3ccc(Cl)cc3)CC2)cc1)c1cc2ccccc2o1	21324*	0	-4	14	-2
O=C(Nc1ccccc1N1CCCC1)c1cc2ccccc2o1	10962	-4	-10	6	-2
Cc1nc(SCC(=O)NCCc2ccccc2)c2oc3ccccc3c2n1	16266*	5	-2	-2	1
O=C(c1ccccc1F)N1CCC2CC1c1cc(N3CCCCC3)ccc12 (stereo not given)	5881	-5	-7	3	-2
Cc1cc(C(=O)COC(=O)CNS(=O)(=O)c2ccc3ccccc3c2)c(C)n1-c1ccccc1	2087	-2	-3	2	0
O=C(OCC(=O)N1N=C(c2ccc(Cl)cc2)CC1c1ccco1)c1cccnc1 (stereo not given)	3768	-7	13	-17	2
O=C(c1ccc(-n2cncn2)c([N+](=O)[O-])c1)N1CCN(S(=O)(=O)c2ccccc2F)CC1	5152	-1	-7	0	5
COc1ncnc2c1ncn2CCCNCc1ccco1	3792	3	3	3	0
COCCNC(=O)CN1CCC(NC(=O)Nc2ccc(C(F)(F)F)cc2)CC1	23251*	-3	-5	11	-1
CCOC(=O)Nc1ccc(Oc2ccccc2)cc1	24151*	-2	-4	5	-3
CC(C)(C)NCC(O)COc1c(F)cc(Br)cc1F (stereo not given)	22894*	1	2	7	2
COCCn1cc(C(=S)N2CCOCC2)c2ccccc21	22910*	-4	0	4	0
CCNc1nc(C)nc2c1oc1ccccc12	11198	-2	-6	-4	0
Cn1c(=O)cc(OCC(=O)N2CCCc3ccccc32)c2ccccc21	21145*	1	-6	-3	-2
C=CCn1c(=O)/c(=C/c2cc(OC)c(OC)c(OC)c2)s/c1=C(/C#N)c1nc2ccccc2n1C	2299	61*	58*	+	112*
NC(=O)CSc1nnc(-c2ccc(S(=O)(=O)N3CCCCC3)cc2)n1-c1ccccc1	9596	-2	-15	-2	0
CN1C(=O)[C@H]2[C@@H](c3ccccc3)N[C@]3(CCCN(Cc4ccc(F)cc4)C3=O)[C@H]2C1=O	3915	-7	-8	8	0
CCOC(=O)C1=C[C@@H](C2CCCC2)N(S(=O)(=O)c2ccc([N+](=O)[O-])cc2)[C@H]1c1ccccc1	5941	0	1	·	0
SMILES	Bead autofluor	Anthrax LF inh2	BoNT F protease	MazF activator	BoNT-A LC inh2
CCNS(=O)(=O)c1ccc(NS(C)(=O)=O)cc1	7693	-1	8	5	1
COC(=O)c1cccc(NC(=O)c2ccco2)c1	2465	6	2	4	1
COc1ccccc1C1C(C(=O)NCc2ccccc2)=C(C)Nc2ncnn21 (stereo not given)	5946	-10	-2	3	0
COC(=O)c1c(O)c2ccccc2[nH]c1=O	19580*	4	12	-3	8
Cc1ccc(NC(=O)CN(Cc2ccccc2)S(C)(=O)=O)cc1C	20638*	1	-1	-2	0
CCOC(=O)CCCNC(=O)CSc1nnc(-c2ccccc2)c(-c2ccccc2)n1	3562	-10	16	4	-1
COc1ccc(-c2nnc(SCc3c(C)noc3C)n2N)cc1OC	19531*	0	-1	0	0
CCC(Sc1nc2cc3c(cc2c(=O)n1Cc1ccco1)OCO3)C(=O)NCCOC (stereo not given)	5792	-8	-11	1	0
CC(C)(C)OC(=O)N1CCCC1C(=O)N1CCc2ccccc21 (stereo not given)	16582*	-25	14	-12	?
COc1cccc(C(=O)n2cnnc2N)c1OC	19978*	-2	1	-5	2
CN(C)c1ccc(C(O)P(=O)(OC2CCCCC2)OC2CCCCC2)cc1 (stereo not given)	·	·	·	8	·
Cc1cc(C)cc(NS(=O)(=O)c2ccc3oc(=O)ccc3c2)c1	23250*	0	-1	-10	0
Cc1ccc(NC(=O)c2ccc(S(=O)(=O)N3CCC(C)CC3)cc2)cc1	20894*	0	-4	4	-3
O=C(Nc1cc(Cl)cc(Cl)c1)C1CCC(=O)N1Cc1ccccc1Cl (stereo not given)	21909*	-6	2	5	3
c1ccc(-c2csc(-n3cnnn3)n2)cc1	21991*	0	5	-10	2
COc1ccccc1N1CCN(S(=O)(=O)c2ccc(F)cc2)CC1	15571	-8	4	-17	1
Fc1ccc(CSc2nc3ccccc3[nH]2)c2ccccc12	2740	1	-2	54*	0
Cc1ccc(S(=O)(=O)NNC(=O)c2ccccc2O)cc1	2084	1	39*	0	3
Cc1noc(C)c1CSc1ccc(Br)cc1	10395	-4	-4	-7	1
COc1ccc(C(=O)Nc2ccc(NC(=O)Cc3ccccc3)cn2)cc1	3695	-10	-4	13	-1
O=C1NC(=O)C2(Cc3ccccc3N3CCOCC32)C(=O)N1c1ccccc1 (stereo not given)	22770*	-1	0	-3	1
CN(C(=O)c1ccccc1)C1c2c(ccc3ccccc23)OCC1CO (stereo not given)	3863	1	-23	9	-4
COc1ccc(-c2csc(N(CC3CCCO3)C(=O)c3cccs3)n2)cc1 (stereo not given)	22735*	-2	-4	2	?
CC1(C)Cc2ccccc2-c2nnc(SCc3ccccc3)n21	8566	7	0	7	1
CCCCCOC(=O)CCN1C(=O)/C(=C2\SC(=S)N(CCC(=O)OCCCCC)C2=O)SC1=S	3092	14	21	-12	40*
O=C(c1cccnc1)N1CCCc2ccccc21	20718*	-2	-2	-3	0
CN1CCN(C(=O)c2ccc(-c3cnn(C)c3)c3ccoc23)CC1	3340	0	-3	·	-1
Cc1ccc(N2CC(O)Cn3c2nc2c3c(=O)[nH]c(=O)n2C)cc1 (stereo not given)	3581	-11	?	11	-6
